Cycloheximide cs = Cycloheximide Counterscreen for Small Molecule Inhibitors of Shiga Toxin; max response, %; hit rate 12% among 300,000; AID 2314, 2010; cell reporter, cycloheximide protein synthesis inhibition counterscreen; in the data active means max response mostly above about 13%, no sharp cut-off; inactive means mostly below about 14%; further: read at 38.3 µM for the half of the compounds with a filed dose
Lassa entry inh = qHTS for Inhibitors of binding or entry into cells for Lassa Virus. Lassa virus pseudotype entry inhibition, cell reporter. Potency, µM (doses to about 37.9 µM), usual class: inhibitors. hit rate 1.2% among 300,000. AID 540256, 2011; calls by dose curve; tested in HEK293 cells; further: nearly all actives have a fitted effect of over 50% in size
Marburg entry inh = qHTS for inhibitors of binding or entry into cells for Marburg Virus | Marburg virus pseudotyped entry inhibition, cell reporter | Potency, µM (titrated, usually from 37.8 µM), actives largely listed as inhibitors | hit rate 1.8% among 300,000; calls by dose curve; tested in HEK293 cells
Shiga inhibitor = A qHTS for Small Molecule Inhibitors of Shiga Toxin | Vero cells, Shiga toxin protein synthesis inhibition reporter | inhibition, % at 38.7 µM | hit rate 9.2% among 290,000 | AID 2315, 2010; in the data active means inhibition mostly above about 28%, no sharp cut-off; inactive means mostly below about 43%
Of the large screens only hits and unclear results are named; the others gave an inactive call; ! = not confirmed by another sample. Sampled rows, rich in hits. Any-hit rate of the full collection: about 12%.

CC(C)C(=O)Nc1ccc(N2CCN(c3ccc(F)cc3)CC2)cc1	none
Clc1ccc(-c2nc3cnccn3c2Nc2ccc3c(c2)OCO3)cc1	none (no result: Lassa entry inh, Marburg entry inh)
Cc1ccc(CNC(=S)N2CCOCC2)cc1	none (no result: Lassa entry inh, Marburg entry inh)
CCOC(=O)c1c(NC(=O)CN2CCN(C)CC2)sc(C(=O)Nc2ccccc2)c1C	Cycloheximide cs 28, Marburg entry inh inconclusive
CSc1nsc(NC(=O)Cc2ccccc2)n1	Cycloheximide cs 46, Shiga inhibitor 86
O=C(N/N=C1/C[C@@H](O)[C@@H](O)[C@@H]2[C@@H]3C(=O)N(c4cccc(Oc5ccccc5)c4)C(=O)[C@H]3CC[C@H]12)OCc1ccccc1	none (no result: Cycloheximide cs, Lassa entry inh, Shiga inhibitor)
Cc1occc1C(=O)Nc1ccccc1C#N	none (no result: Lassa entry inh, Marburg entry inh)
CC(NC(=O)CN(C)S(=O)(=O)c1cccc2nsnc12)c1ccccc1 (centres undefined)	none (no result: Lassa entry inh, Marburg entry inh)
COc1cc(NC(=S)NC(=O)CCc2ccccc2)cc(OC)c1	none
Nc1c(-c2ccccc2)cnn1-c1cccc(C(F)(F)F)c1	Cycloheximide cs 68, Shiga inhibitor 83
O=C(c1cc(COc2ccc(F)cc2Cl)on1)N1CCc2ccccc2C1	none
COc1ccc(NC(=O)CC2CC3CCC2C3)cn1 (centres undefined)	Cycloheximide cs 20
O=C(Nc1cccnc1Cl)c1ccc2c(Cl)c3c(nc2c1)CCC3	Cycloheximide cs 22.7, Lassa entry inh inconclusive, Marburg entry inh inconclusive
CCOC(=O)c1cc(Br)c(=O)n2ccccc12	none
CC(=O)Nc1n[nH]c(=S)s1	Marburg entry inh inconclusive (no result: Cycloheximide cs, Shiga inhibitor)
COC(CNC(=O)C(=O)Nc1cc2c3c(c1)CCN3C(=O)CC2)OC	none (no result: Lassa entry inh, Marburg entry inh)
O=C(NCC1CCCO1)c1ccccc1-c1nc(-c2ccc(Cl)cc2)no1 (centres undefined)	Cycloheximide cs 12
Cc1ccc(C(=O)Nc2ccn(Cc3ccc(F)cc3)n2)o1	Cycloheximide cs 25.0, Shiga inhibitor 56.0
CC(=O)N1c2ccccc2Oc2cc3ccccc3cc21	Cycloheximide cs 26, Lassa entry inh inconclusive, Marburg entry inh inconclusive
COc1cc(/C=N/n2nnnc2N)cc(Cl)c1OC	Marburg entry inh inconclusive (no result: Cycloheximide cs, Shiga inhibitor)
Cc1cc(Br)cc2c(C(=O)Nc3c(C)n(C)n(-c4ccccc4)c3=O)cc(-c3cccs3)nc12	Lassa entry inh inconclusive, Marburg entry inh 6.5µM
CC(=O)Oc1cccc(C)c1	Cycloheximide cs 75!, Shiga inhibitor 183! (no result: Lassa entry inh, Marburg entry inh)
O=C1NC(c2cccnc2)Nc2sc3c(c21)CCCC3 (centres undefined)	Cycloheximide cs 33, Marburg entry inh inconclusive, Shiga inhibitor 61
Cc1ccnc(NC(=O)c2cccc(NC(=O)Cc3ccccc3)c2)c1	Cycloheximide cs 15, Marburg entry inh inconclusive
N[C@@H]1CCc2cc(O)c(O)cc2C1	none (no result: Cycloheximide cs, Lassa entry inh, Shiga inhibitor)
Cc1cc(C)n(CC(=O)NNC(=O)C2CC(=O)N(Cc3ccccc3Cl)C2)n1 (centres undefined)	none
Cc1cccc(N(CC(=O)NCc2ccc(F)cc2)C(=O)c2csnn2)c1C	none (no result: Lassa entry inh, Marburg entry inh)
CCC1CCCCN1C(=O)c1ccccc1OC1CCN(S(C)(=O)=O)CC1 (centres undefined)	none (no result: Lassa entry inh, Marburg entry inh)
O=C1CCC(C(=O)Nc2ccc(Cl)cc2)N1 (centres undefined)	none
Cc1ccccc1-c1nn(-c2ccc(F)cc2F)cc1CNCCN(C)C	none
CC(C)Oc1ccc(C(=O)Nc2ccc(NC(=O)c3ccco3)c(Cl)c2)cc1	Cycloheximide cs 40, Shiga inhibitor 50
Cc1cc(OCc2cc(C(=O)NCc3csc(C(C)C)n3)no2)cc(C)c1Cl	Cycloheximide cs 20
COc1ccc(-c2csc(-c3ccccc3)n2)c(OC)c1	Cycloheximide cs 53, Lassa entry inh inconclusive, Marburg entry inh inconclusive, Shiga inhibitor 115
C=CCNC(=O)c1c(Cl)cnn1-c1ccc(C)cc1	Cycloheximide cs 44, Lassa entry inh inconclusive, Marburg entry inh inconclusive, Shiga inhibitor 69
Cc1ccc(C(=O)Nc2ccc(C(=O)N/N=C/c3cccnc3)cc2)cc1	none
Cc1cc(=O)[nH]c(N/N=C/c2c[nH]c3ccccc23)n1	Cycloheximide cs 29 (no result: Lassa entry inh, Marburg entry inh)
COc1ccc2[nH]cc(C(=O)CN3CCCC(C)C3)c2c1 (centres undefined)	none
CC(=O)C1=C(C)N(Cc2ccccc2)C(=O)N[C@H]1c1ccc(Br)cc1	none (no result: Cycloheximide cs, Lassa entry inh, Shiga inhibitor)
C=CCOC(=O)c1sc(NC(=O)c2ccc(OC)cc2)nc1C	Cycloheximide cs 16
CC1CCN(CCn2c(=S)[nH]c3ncccc3c2=O)CC1	none (no result: Cycloheximide cs, Lassa entry inh, Shiga inhibitor)
Cc1ccc(/C=C/c2nnc(-c3ccc(C)cc3)o2)cc1	none
COCC(C)n1c(C)cc(C(=O)COC(=O)c2c(C)nn(-c3ccccc3)c2C)c1C (centres undefined)	Lassa entry inh inconclusive, Marburg entry inh inconclusive
COc1ccc(-c2nc(CS(=O)CC(=O)NCCCN3CCCC(C)C3)c(C)o2)cc1OC (centres undefined)	Marburg entry inh inconclusive
O=C(Nc1nc2c(s1)CCCC2)c1cccs1	Cycloheximide cs 26.8, Lassa entry inh inconclusive, Marburg entry inh inconclusive
COc1cccc(NCc2cc(=O)oc3cc(-c4ccccc4)c(O)cc23)c1	Cycloheximide cs 27, Marburg entry inh inconclusive, Shiga inhibitor 62
Cc1ccc(Nc2nc(N)nc(CN3CCCCCC3)n2)c(C)c1	none
O=C(Nc1ccc(O)cc1)c1ccccc1OCc1ccccc1	none (no result: Lassa entry inh, Marburg entry inh)
COc1ccccc1CNc1ccccc1F	Cycloheximide cs 17
C=CCSc1nc2c(cc1C#N)CCC2	Cycloheximide cs 16
COc1ccc(NCC(=O)N/N=C/c2ccc3c(c2)OCCO3)cc1	Cycloheximide cs 22, Lassa entry inh inconclusive
Cn1c(N)c(C(=O)COC(=O)c2ccccc2C(=O)c2ccc(Cl)cc2)c(=O)n(C)c1=O	Marburg entry inh inconclusive (no result: Cycloheximide cs, Shiga inhibitor)
COc1cc(/C=C(\C#N)c2nc3ccccc3n2C)cc(OC)c1OC	none (no result: Cycloheximide cs, Marburg entry inh, Shiga inhibitor)
O=c1/c(=C\c2ccc(F)cc2)sc2n1CCCN=2	Cycloheximide cs 43, Lassa entry inh inconclusive, Shiga inhibitor 93
Cc1ccc(NC(=O)CN2CCCCCC2)cc1Br	Cycloheximide cs 19, Marburg entry inh inconclusive
Cc1cccc(N2CCN(C(=O)n3ccnc3)CC2)c1C	Marburg entry inh inconclusive
COc1cc(/C=N/NC(=O)c2cc(-c3cccs3)nc3ccccc23)ccc1O	Shiga inhibitor 45.0 (no result: Lassa entry inh, Marburg entry inh)
O=C(NCC1CCCO1)c1csc(Nc2cccc3ccccc23)n1 (centres undefined)	Cycloheximide cs 41, Shiga inhibitor 77 (no result: Lassa entry inh, Marburg entry inh)
Cc1cccc(N=Nc2ccc(O)c3ncccc23)c1	Cycloheximide cs 46, Lassa entry inh inconclusive, Marburg entry inh 4.5µM, Shiga inhibitor active
CCCOc1ccc(N/C=C/C(=O)c2ccc(OC)c(OC)c2)cc1	Lassa entry inh inconclusive
O=C(NCc1ccccc1F)C(=O)NCC(c1ccco1)S(=O)(=O)c1ccccc1 (centres undefined)	none (no result: Cycloheximide cs, Marburg entry inh, Shiga inhibitor)
Clc1cccc(Nc2ncnc3ccc(Br)cc23)c1	Marburg entry inh inconclusive
COCCn1c(C)cc(C(=O)COC(=O)c2ccc3ncsc3c2)c1C	Cycloheximide cs 24, Marburg entry inh inconclusive, Shiga inhibitor 110
Cc1noc(C)c1C(=O)N(CC(C)C)c1nc2ccccc2s1	none (no result: Lassa entry inh, Marburg entry inh)
